Screening results from PubChem.
Only some compounds are listed: those with a hit (about 10% of all), similar ones and a draw of the others.
3T3 cytotox: Cytotoxic Profiling in NIH 3T3 Cell Line of Diverse Libraries Using Quantitative High-Throughput Screening. NIH 3T3 viability, CellTiter-Glo ATP luminescence, 48-72 h. Potency, µM (top dose mostly 96.7 µM), inactives show at the highest dose activity change, negative = cytotoxicity, actives largely listed as inhibitors. 94,000 tested, 4.3% active; also: nearly all actives have a fitted effect of over 55% in size
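ATP-dependent luminescence (CellTiter-Glo) served as the viability signal for NIH 3T3 cells treated with compound for 48 or 72 hr at 37 °C.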
FLuc inh: Firefly luciferase inhibition profiling of diverse chemical library using quantitative high-throughput screening. purified P. pyralis luciferase, luminescence, biochemical. Potency, µM (highest dose often 115 µM), usual class: inhibitors. 76,000 tested, 2.5% active. AID 1347043, 2019; also: nearly all actives have a fitted effect of over 65% in size
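FLuc 10nM, D-luciferin 10uM, ATP 10uM, Mg acetate 10mM, Tris acetate pH 7.5, Tween/BSA; cpd qHTS; enzyme added last; CCD luminescence.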
hNpr1 antagonist: Natriuretic polypeptide receptor (hNpr1) antagonism - Primary qHTS; HEK293 hNpr1 GloSensor cGMP, ANP-stimulated luminescence; 76,000 tested, 1.6% active; Atrial natriuretic peptide receptor 1 (Homo sapiens), P16066; Potency, µM (titrated, usually from 46.3 µM), without a hit: at the highest dose activity change, negative = inhibition, hits mostly inhibitors; AID 1347048, 2019; calls by dose curve; also: nearly all actives have a fitted effect of over 60% in size
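HEK293 cells stably expressing human Npr1 and cGMP GloSensor pGS-40F, loaded 2 h with 2% GloSensor reagent, given compound 30 min at room temperature. Luminescence read before and 20 min after 0.1 nM hNppA.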
GPT2 inhibitor: Primary qHTS assay for inhibitors of Glutamate pyruvate transaminase 2 (GPT2); Recombinant GPT2, coupled pyruvate oxidase/HRP Amplex Red fluorescence; Potency, µM (highest dose often 57.7 µM), inactives show at the top dose activity change, negative = inhibition, usual class: inhibitors; 100,000 tested, 0.25% active; AID 1671188, 2021; Alanine aminotransferase 2 (Homo sapiens), Q8TD30; also: nearly all actives have a fitted effect of over 60% in size
Target sequence (Q8TD30 whole entry, looked up): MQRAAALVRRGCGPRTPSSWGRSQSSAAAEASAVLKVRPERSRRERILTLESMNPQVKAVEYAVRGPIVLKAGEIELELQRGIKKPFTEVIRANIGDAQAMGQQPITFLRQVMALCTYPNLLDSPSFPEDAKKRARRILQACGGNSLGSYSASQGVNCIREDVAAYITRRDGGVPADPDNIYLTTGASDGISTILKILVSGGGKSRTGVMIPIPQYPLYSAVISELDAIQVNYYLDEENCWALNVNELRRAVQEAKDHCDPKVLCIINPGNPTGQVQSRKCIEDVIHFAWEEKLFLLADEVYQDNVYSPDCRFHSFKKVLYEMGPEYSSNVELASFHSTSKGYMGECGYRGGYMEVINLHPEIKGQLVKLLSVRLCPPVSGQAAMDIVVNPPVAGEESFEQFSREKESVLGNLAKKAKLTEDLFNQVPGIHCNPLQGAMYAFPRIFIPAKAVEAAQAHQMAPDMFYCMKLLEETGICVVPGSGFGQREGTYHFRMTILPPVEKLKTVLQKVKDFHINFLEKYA
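GPT2 10ng/uL, a-KG 250uM, L-Ala 2mM, HEPES pH7.5 + 0.0001% Tween; 30 min RT. Then Amplex mix (PO/HRP/ThPP), 30 min RT dark, fluorescence. AOA 50uM used as positive control.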
HEK cytotox: Cytotoxic Profiling in HEK 293 Cell Line of Diverse Libraries Using Quantitative High-Throughput Screening; AID 1345083, 2018; Potency, µM (top dose mostly 115 µM), without a hit: top-dose activity change, negative = cytotoxicity, most hits filed as inhibitors; 94,000 tested, 6.6% active; HEK 293 viability, ATP luminescence (CellTiter-Glo), 48-72 h; also: nearly all actives have a fitted effect of over 60% in size
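Viability of HEK 293 cells, plated at 250 cells/well, was judged by cellular ATP after compound treatment for 48 or 72 hr. Luminescence was imaged 10 min after CellTiter-Glo addition at room temperature.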
* = called active by the depositor; [ ] = another dose, or the depositor's remark. Unless noted, calls follow the shape of the dose curve; as a rule, active = well fitted curve in the direction sought with a large enough effect; inconclusive = small, poorly fitted or top-dose-only effect, or another doubt; inactive = no such curve, though single readings can be large; an effect the other way counts as inactive or inconclusive. % is scaled to controls: 0 for no effect and ±100 for the full control effect; potency is read from the fitted curve at half-maximal effect.

For CCC1Oc2ccc(NC(=O)c3ccc4c(c3)OCO4)cc2CN(Cc2ccc(F)cc2)C1=O (centres undefined) the results were 3T3 cytotox inconclusive, FLuc inh inconclusive, hNpr1 antagonist -12.9%, GPT2 inhibitor inactive and HEK cytotox 14.1µM*.
CCN1c2cc(C(=O)N3CCN(c4ccccn4)CC3)ccc2C(=O)N2CCCCCC21 (centres undefined) was read as 3T3 cytotox inconclusive, FLuc inh inactive, hNpr1 antagonist -12.5%, GPT2 inhibitor inactive and HEK cytotox inconclusive.
CC(=O)Nc1ccc(CNC[C@H]2COCc3nc4cc(C)ccc4n32)cc1 was read as 3T3 cytotox inconclusive, FLuc inh inactive, hNpr1 antagonist 5.0%[70.6 µM], GPT2 inhibitor -3.7%[88.5 µM] and HEK cytotox inconclusive.
Cc1ccc(NC(=O)N2CCCC(Cn3c(C4CC4)nc4cccnc43)C2)cc1 (centres undefined) was read as 3T3 cytotox inconclusive, FLuc inh inactive, hNpr1 antagonist 4.6%, GPT2 inhibitor 4.6% and HEK cytotox -11.7%.
O=C(N[C@@H]1CN(Cc2cccc(F)c2)C[C@H]1CO)c1ccccc1 was read as 3T3 cytotox inconclusive, FLuc inh inactive, hNpr1 antagonist 5.4%, GPT2 inhibitor 0.8% and HEK cytotox 7.08µM*.
Screening CCCNC(=O)C1c2ccccc2C(=O)N(C2CCCCC2)C12CCCCC2 (centres undefined) returned 3T3 cytotox inconclusive, FLuc inh inactive, hNpr1 antagonist 1.5%, GPT2 inhibitor 0.1% and HEK cytotox 39.8µM*.
For O=C(c1n[nH]c2ccccc12)N1CC2CC(C1)[C@H]1CCCC(=O)N1C2 (some centres undefined) the results were 3T3 cytotox inactive, FLuc inh inactive, hNpr1 antagonist 1.3%, GPT2 inhibitor inactive and HEK cytotox -5.0%.
`O=C(C[C@@H]1O[C@H](CNC(=O)C2CC2)[C@@H](O)[C@H]1O)Nc1ccccc1` gave 3T3 cytotox 4.1%[174 µM], FLuc inh inactive, hNpr1 antagonist 0.6%[70.6 µM], GPT2 inhibitor 4.4%[88.5 µM] and HEK cytotox inactive.
Screening COc1ccc(NC(=O)O[C@@H]2CO[C@H]3[C@@H]2OC[C@@H]3Nc2nccc(-c3cccc(C#N)c3)n2)cc1 returned 3T3 cytotox -14.5%, FLuc inh inactive, hNpr1 antagonist -0.9%, GPT2 inhibitor 0.3% and HEK cytotox -25.6%.
Cc1ccnc(NC(=O)C2CC(=O)N(c3n[nH]c4cccc(F)c34)C2)c1 (centres undefined) was read as 3T3 cytotox inconclusive, FLuc inh inactive, hNpr1 antagonist -5.7%, GPT2 inhibitor -17.1% and HEK cytotox 28.2µM*.
`O=C(Nc1cnc(-c2cccc(Cl)c2)nc1)c1ccsc1` gave 3T3 cytotox -26.3%, FLuc inh inconclusive, hNpr1 antagonist -17.0%, GPT2 inhibitor inactive and HEK cytotox -13.6%.
O=C(C1CCCN(Cc2cccc(-c3ccc(F)cc3F)c2)C1)N1CCN(c2ncccn2)CC1 (centres undefined) was read as 3T3 cytotox inconclusive, GPT2 inhibitor inactive and HEK cytotox 39.8µM*.
Screening O=C(NCCC1=CCCCC1)c1cc2n(n1)CC(c1ccc3c(c1)OCO3)OC2 (centres undefined) returned 3T3 cytotox inconclusive, FLuc inh inactive, hNpr1 antagonist inconclusive, GPT2 inhibitor inactive and HEK cytotox 70.8µM*.
Screening Cc1cc(C)cc(-c2ccc(CN3CCCC3C(=O)NC3CCCC3)cc2)c1 (centres undefined) returned 3T3 cytotox 22.4µM*, GPT2 inhibitor inactive and HEK cytotox 28.2µM*.
Screening CCCCCNC(=O)c1noc(-c2ccccc2F)n1 returned 3T3 cytotox inconclusive, FLuc inh inconclusive, hNpr1 antagonist -8.8%, GPT2 inhibitor -30.7% and HEK cytotox inconclusive.
